Sfp inh – inhibitors of Bacillus subtilis Sfp phosphopantetheinyl transferase; Q9F4F7; Biochemical Sfp PPTase activity, qHTS; Potency, µM, for inactives: largest response in the series, negative = inhibition, actives largely listed as inhibitors; 310,000 compounds, 3.5% hits; AID 1490;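 note: the enzyme is Sfp with the accession as filed and its product quenches rhodamine fluorescence; 0% = enzyme reaction without inhibitor and -100% = no enzyme wells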
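Fluorescence-quenching assay with 15 nM Sfp, 5 uM rhodamine-CoA and 12.5 uM BHQ-2-labelled ybbR peptide in pH 7.6 Hepes/MgCl2 buffer. Enzyme was pre-incubated with compound for 15 min at room temperature. Rate was taken from the 30-min fluorescence change (525/598 nm).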
HP1b binding inh – inhibitors of HP1-beta chromodomain binding to methylated histone tails | P83916 | AlphaScreen HP1-beta / biotin-H3K9me3 peptide binding | Potency, µM (series often up to 114 µM), for inactives: at the top dose activity change, negative = inhibition, usual class: inhibitors | 390,000 compounds, 0.56% hits | AID 540317; note: nearly all actives have a fitted effect of over 70% in size
Target sequence (P83916 whole entry, looked up): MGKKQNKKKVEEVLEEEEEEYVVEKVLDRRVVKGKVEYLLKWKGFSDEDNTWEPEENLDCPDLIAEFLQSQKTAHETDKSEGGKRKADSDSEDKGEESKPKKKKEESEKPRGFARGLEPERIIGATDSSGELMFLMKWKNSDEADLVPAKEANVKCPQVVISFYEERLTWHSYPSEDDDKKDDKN
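AlphaScreen: HP1-beta (50 nM) preformed 30 min with biotin-H3(1-18)K9me3 peptide (50 nM) in PBS pH 7.4, 0.01% Tween-20. Compound added for 30 min at RT, then streptavidin donor/nickel chelate acceptor beads (10 ug/mL) for 30 min.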
L3MBTL1 block – inhibitors of human L3MBTL1; Q9Y468; 230,000 compounds, 0.66% hits; AlphaScreen L3MBTL1–H3K9me1 peptide binding; Potency, µM (series often up to 57.1 µM), for inactives: at the highest dose activity, negative = inhibition, most hits filed as inhibitors; note: % is set by controls: 0 for no effect and ±100 for the full control effect; nearly all actives have a fitted effect of over 60% in size
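Displacement of a biotinylated histone H3(1-15) peptide monomethylated at Lys9 (75 nM) from L3MBTL1 (50 nM) was measured by AlphaScreen after a 30 min room-temperature compound incubation; cefsulodin titration served as intraplate control.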
BAZ2B block – BAZ2B (human) inhibition. Q9UIF8. AlphaScreen BAZ2B-H3K14Ac peptide displacement. Potency, µM (top dose mostly 114 µM), inactives show at the top dose activity change, negative = inhibition, actives largely listed as inhibitors. 360,000 compounds, 4.4% hits. AID 504333; note: % is set by controls: 0 for no effect and ±100 for the full control effect; nearly all actives have a fitted effect of over 60% in size
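AlphaScreen luminescence quantifies BAZ2B engagement of H3K14Ac peptide; the protein and biotinylated peptide are both at 50 nM final, buffer PBS pH 7.4 with 0.01% Tween-20, all steps at room temperature.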
G9a block – G9a (human) methyltransferase inhibition; Q96KQ7; G9a H3K9 monomethylation, AlphaScreen, 2 h; Potency, µM (titrated, usually from 102 µM), for the others: at the top dose activity, negative = inhibition, hits mostly inhibitors; 350,000 compounds, 8.8% hits; note: % is set by controls: 0 for no effect and ±100 for the full control effect; nearly all actives have a fitted effect of over 75% in size
Target sequence (Q96KQ7 913-1193 limits assumed): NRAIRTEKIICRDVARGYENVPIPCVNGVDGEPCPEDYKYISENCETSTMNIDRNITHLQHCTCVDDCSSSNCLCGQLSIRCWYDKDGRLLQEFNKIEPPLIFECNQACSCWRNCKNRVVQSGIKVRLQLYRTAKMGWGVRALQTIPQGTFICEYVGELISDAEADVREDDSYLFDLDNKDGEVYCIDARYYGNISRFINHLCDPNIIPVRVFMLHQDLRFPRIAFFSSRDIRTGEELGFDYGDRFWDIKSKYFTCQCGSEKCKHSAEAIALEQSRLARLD
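Using a bead-based AlphaScreen, monomethylated H3K9 product from 2 h room-temperature reactions (G9a 20 nM, peptide 500 nM, SAM 20 uM) was detected with 0.5 ug/mL rabbit anti-H3K9me1 antibody.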
JMJD2A Tudor – inhibitors of human JMJD2A Tudor domain; O75164; AlphaScreen JMJD2A-Tudor / H3K4me3 peptide binding; Potency, µM (top dose mostly 114 µM), inactives show top-dose activity change, negative = inhibition, usual class: inhibitors; 390,000 compounds, 4.4% hits; AID 504339; note: % is set by controls: 0 for no effect and ±100 for the full control effect; nearly all actives have a fitted effect of over 50% in size
Starred values were filed as active, the others as inactive; ? = inconclusive; . = no result shown; [ ] = remark or other dose. An excerpt weighted towards active compounds, which were near 12% of everything screened. Calls come from the whole dose curve; as a rule, active = well fitted curve in the direction sought with a large enough effect; inconclusive = small, poorly fitted or top-dose-only effect, or another doubt; inactive = no such curve, though single readings can be large; an effect the other way counts as inactive or inconclusive. Potency is the fitted concentration of half-maximal effect.

SMILES | Sfp inh | HP1b binding inh | L3MBTL1 block | BAZ2B block | G9a block | JMJD2A Tudor
Cc1cc(N2CCN(C)CC2)ccc1NC(=O)c1ccc(-c2ccc(Cl)cc2)o1 | . | ? | -21% | 35µM* | 32µM* | 40µM*
CC(C)(C)c1nc2c(s1)CCc1onc(-c3ccc(Cl)cc3)c1-2 | . | 32% | 1% | 6% | 11%[2.33 µM] | -10%
CCOc1ccccc1-c1nnc2n1N=C(c1cc(OC)ccc1OC)CS2 | -16% | . | . | . | . | -14%
COc1ccc(N2CCN(C(=O)c3c(Cl)cnn3C)CC2)cc1 | -9% | 9% | . | -1% | 40% | -12%
CCCc1cc(C(=O)N2CCCC(N3CCN(c4ccccc4F)CC3)C2)n(C)n1 (stereo not drawn) | 8% | 35% | . | -16% | 15% | -1%
Cc1cccn2c(=O)nc(SCC(=O)N3CCCC3)nc12 | . | -3% | 4% | 8% | 3% | -19%
Cc1cc(C)c(/C=C/c2onc(C)c2S(=O)(=O)N2CCC(C(=O)Nc3ccc(Cl)c(C(F)(F)F)c3)CC2)c(C)c1 | . | 10%[57 µM] | . | -4% | 10%[59 µM] | -11%
O=c1cc(-c2ccccc2)nc(SCc2nc(-c3ccc(C(F)(F)F)cc3)no2)[nH]1 | . | 31% | . | 1% | -7%[59 µM] | 8%
COc1ccccc1NC(=O)C1=C(C)Nc2nc(-c3ccc(N(C)C)cc3)nn2C1c1ccncc1 (stereo not drawn) | 14% | -6% | 0% | 50µM* | ? | ?
O=C(C1CCN(Cc2ccc(OCc3ccccc3)cc2)CC1)N1CCCC1 | ? | ? | 7% | 79µM* | 14µM* | 1.6µM*
O=C(Cc1nnc(-c2cc3ccccc3[nH]2)o1)Nc1cc(C(F)(F)F)ccc1Cl | . | . | . | . | . | -31%
CCc1ccc(OCCSc2nc3ccccc3n2CC(=O)O)cc1 | -9% | 36% | 5% | -9% | . | 5%
CN(C)c1ccc(NC(=O)Nc2csc3ccccc23)cc1 | 19% | -8% | -28% | 35µM* | 8.9µM* | ?
Cc1ccnc(N2C(=O)c3ccccc3C2O)c1 (stereo not drawn) | -9% | 37% | . | -3% | 3% | -19%
COCC1CCN(Cc2nc(-c3ccc4c(c3)OCO4)no2)C1 (stereo not drawn) | 19% | 36% | -5% | -37% | -28% | -5%
Cc1sc2c(c1C)C(=O)NC(c1cccc(O)c1)N2 (stereo not drawn) | 40µM* | . | -4% | -8% | 45µM* | .
CC1CCN(CCCOc2ccc(Br)cc2Cl)CC1 | -4% | ? | -21% | 56µM* | 16µM* | 4µM*
CNC(=S)NNc1nc(N2CCOCC2)nc(N2CCOCC2)n1 | 2.2µM* | ? | 12% | -7% | ? | 25µM*
CC(C)CN(CCNC(=O)c1cc(-c2cccs2)nc2ccccc12)CC(C)C | . | 20% | . | 6% | 11%[59 µM] | -5%
C#CCOCCOCCOCCNc1nc(N2CCOCC2)nc(N2CCN(C(=O)[C@H](CCCN=C(N)N)n3cc(C(N)[C@@H](C)CC)nn3)CC2)n1 (stereo partly drawn) | . | 28% | 11% | . | . | -20%
Cc1ccc2c(c1)-c1c(c(C(=O)N3CCN(c4cc(Cl)ccc4C)CC3)nn1C)CS2 | . | -4% | . | -17% | -10%[59 µM] | -14%
COc1ccc(N2CCN(c3nc4ccc(C)cn4c(=O)c3C=O)CC2)cc1 | 10% | 14% | -19%[2.29 µM] | ? | 45µM* | ?
CC(Sc1nc(-c2ccccc2)cc(C(F)(F)F)n1)C(=O)Nc1sc2c(c1C#N)CCC2 (stereo not drawn) | -11% | -22% | -7% | -18%[57.1 µM] | 40µM* | -23%
O=C(Nc1ccccc1N1CCOCC1)c1ccco1 | 13% | 5% | . | 5% | 17% | -8%
CCOC(=O)c1cnc2nc[nH]n2c1=O | -16% | 25% | 33% | 16% | 56µM* | -27%
COc1cc(OC)c(CN2CCc3c([nH]c4ccccc34)C2)cc1Br | 3% | -20% | -1% | ? | ? | ?
Cc1ccc2nc(/C(C#N)=C\c3ccc(N4CCOCC4)o3)[nH]c2c1 | -4% | -3% | -9% | ? | 10µM* | -26%
Cc1ccc(C(=O)NCC(c2ccco2)N2CCc3ccccc32)cc1C (stereo not drawn) | . | -7% | -7% | ? | 5%[0.501 µM] | ?
